Experiment [1] can be described thus: Cytometric Cell-Based qHTS for Inhibitors of the mTORC1 Signaling Pathway in MEF (Tsc2-/-, p53-/-) Cells (AID 2660).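 Also: Tsc2 and p53 null MEFs carrying empty vector with compound for 24 h; percent of cells above a phospho-rpS6 to PI ratio cutoff in each well; series mostly up to about 38 µM.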 An outline of the steps: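 Cells are plated, treated with compound for 24 hrs at 37 degree Celsius, then fixed, blocked and immunostained for phospho-rpS6 Ser235/236. Propidium iodide counterstain follows. Per-well % positive cells is derived from the PI-normalized phospho-S6 signal.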
(In general: qHTS replaces the single test concentration by a dilution series.)

The nature of experiment [2]: High Content Imaging Cell-Based qHTS for Inhibitors of the mTORC1 Signaling Pathway in MEF (Tsc2-/-, p53-/-) Cells (AID 2666).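 Also: percent of cells scored positive for phospho-rpS6 Ser235/236 immunostaining by imaging.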 An outline of the steps: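 MEF Tsc2-/- p53-/- (empty vector), DMEM/10% FBS; cpd 24 h 37 °C; PFA fix, Alexa-488 p-rpS6 S235/236 Ab, Hoechst; imaged; rapamycin-defined inhibition; % positive cells/well.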
Experiment [3] in a line: High Content Imaging Cell-Based qHTS for Inhibitors of the mTORC1 Signaling Pathway in MEF Cells (AID 2667).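 Also: Tsc2-/- p53-/- MEFs stably re-expressing wild-type Tsc2 exposed 24 h; series mostly up to about 38 µM.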 The gist of the method:
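Read-out is the share of phospho-rpS6-positive cells per well, from Hoechst-normalized Alexa-488 Ser235/236 staining imaged on IN Cell. Cells: WT Tsc2-expressing Tsc2-/-, p53-/- MEFs exposed to compound for 24 hrs.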

Experiment [4] can be described thus: Cytometry Cell-Based qHTS for Inhibitors of the mTORC1 Signaling Pathway in MEF cells (AID 2668).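 Also: Tsc2-/- p53-/- mouse embryonic fibroblasts stably re-expressing wild-type Tsc2; percent cells positive for phospho-rpS6 Ser235/236 relative to propidium iodide stain; series mostly up to about 38 µM.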 An outline of the steps: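 Tsc2-/-, p53-/- MEFs re-expressing WT Tsc2; cpd 24 hrs, 37 degree Celsius; PFA fix, Alexa-488 p-rpS6 (Ser235/236) Ab 2 hrs RT, PI counterstain; Acumen 488nm scan; p-S6/PI ratio → % positive cells; PI count = viability.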
Experiment [5] addresses Ubiquitin carboxyl-terminal hydrolase 2 (Homo sapiens) (UniProt O75604). The experiment is described as follows: qHTS Validation Assay for Inhibitors of Ubiquitin-specific Protease USP2a Using CHOP2 as the Reporter (AID 463106). The gist of the method:
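Fluorescence read-out at Ex 485nm/Em 531nm after 60min RT, following addition of 25nM Ub-CHOP2 plus 25nM reporter substrate to USP2 core (10nM) pretreated 30min with compound. Data normalized to NEM full inhibition; concentration-response curves fitted.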

Experiment [6] has as its target DNA polymerase III PolC-type (Bacillus subtilis (strain 168)) (UniProt P13267). The experiment is described as follows: qHTS Validation Assay for the Inhibitors of DNA Replication in Gram-Positive Bacteria (AID 485295).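 Also: reconstituted holoenzyme with PolC plus beta clamp SSB and primase; PicoGreen fluorescence of double-stranded DNA made on primed circular M13 template; series mostly up to about 57 µM.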 The gist of the method: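 First, compound is mixed with the reconstituted replication complex and held at room temperature. Next, circular single-stranded M13Gori with nucleotides starts synthesis. Finally, PicoGreen in EDTA halts the reaction and stains double-stranded product for fluorescence reading.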

For experiment [7], the target named is Tumor susceptibility gene 101 protein (Homo sapiens) (UniProt Q99816). The experiment is described as follows: qHTS Validation Assay for Iinhibitors of HIV-1 Budding by Blocking the Interaction of PTAP/TSG101 (AID 485342; calls by dose curve). The gist of the method: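 Binding of a FITC-tagged PTAP-motif peptide (50 nM) to the Tsg101 binding domain (10 uM) is monitored by fluorescence polarization. Compounds are pin-delivered before peptide addition, and incubation runs 20 min at room temperature.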
Tumor susceptibility gene 101 protein (Homo sapiens), sequence (Q99816 whole entry, looked up, the tested form may be a part): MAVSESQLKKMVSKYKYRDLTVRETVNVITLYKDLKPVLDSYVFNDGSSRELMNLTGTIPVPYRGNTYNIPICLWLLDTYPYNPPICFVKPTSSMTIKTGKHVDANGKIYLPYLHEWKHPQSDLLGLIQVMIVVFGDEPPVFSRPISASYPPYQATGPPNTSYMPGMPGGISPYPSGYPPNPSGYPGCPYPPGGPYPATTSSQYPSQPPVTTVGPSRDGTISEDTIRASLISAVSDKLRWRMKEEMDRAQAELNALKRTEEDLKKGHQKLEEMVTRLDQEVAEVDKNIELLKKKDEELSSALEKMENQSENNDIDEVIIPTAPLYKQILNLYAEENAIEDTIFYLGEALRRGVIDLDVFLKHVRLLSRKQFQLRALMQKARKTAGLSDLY

Experiment [8] in a line: qHTS Validation Assay to Find Inhibitors of Chronic Active B-Cell Receptor Signaling (AID 485345; active = well fitted curve in the direction sought with a large enough effect in the main read-out, with a control signal flat, not every such curve was filed as active). The gist of the method:
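TMD8 ABC-DLBCL cells stably carrying doxycycline-inducible IkappaBalpha–green luciferase fusion plus unfused red luciferase; compounds 46 uM to 3 nM, 4 h at 37C with doxycycline. Corrected green/red luminescence ratio normalized to 10 uM MG-132 and basal cell wells; curves fitted.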

Experiment [9] addresses Beta-2 adrenergic receptor (Homo sapiens) (UniProt P07550). The experiment is described as follows: qHTS validation assay of beta-arrestin-biased ligands of beta2-adrenergic receptor (AID 485366). The gist of the method: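 Compound series up to 46 microM applied to beta2-AR/beta-arrestin Tango cells, 18 hr, 37 degrees C, 5% CO2. Read-out: tTA-driven luciferase luminescence, converted to %Activity; concentration-response curves assigned curve classes.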

Experiment [10] deals with ATP-dependent 6-phosphofructokinase (Trypanosoma brucei brucei) (UniProt O15648). Put plainly: qHTS Validation Assay to Find Inhibitors of T. brucei phosphofructokinase (AID 485368). An outline of the steps:
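qHTS format, up to 57 uM. PFK 1.25 nM; F6P 0.5 mM; ATP 0.1 mM; 5 mM MgCl2, 0.01% Tween20, 0.1% BSA; 0.1 M TEA pH 8.0; 45 min RT; ADP-Glo readout; no-enzyme control = full inhibition.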

The target of experiment [11] is Thioredoxin reductase 1, cytoplasmic (Rattus norvegicus) (UniProt O89049). Put plainly: qHTS Assay for Substrates of Mammalian Selenoprotein Thioredoxin Reductase 1 (TrxR1) (AID 488772).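 Also: series mostly up to about 57 µM; a drop in NADPH fluorescence below the no-compound background marks a TrxR1 substrate.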 An outline of the steps:
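In this dual-purpose format, potential substrates are identified from the first fluorescence read after selenite addition, not from the 8-minute delta. Rat enzyme is preincubated with NADPH and then with compound at ~22 deg C.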

For experiment [12] the target is unchanged. The experiment is described as follows: qHTS Assay for Inhibitors of Mammalian Selenoprotein Thioredoxin Reductase 1 (TrxR1) (AID 488773).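 Also: drop in NADPH fluorescence over an 8 min run after selenite addition; series mostly up to about 57 µM; nearly all actives have a fitted effect of over 40% in size.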 The conditions noted are these: Potency: inhibition. An outline of the steps: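 Inhibition is scored from the loss of NADPH fluorescence between first and last reads of an 8-min kinetic run. Selenite (400 uM) was the substrate, added after 15 min compound preincubation at room temperature.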

Experiment [13] concerns the target Flap endonuclease 1 (Homo sapiens) (UniProt P39748). The experiment is described as follows: qHTS Validation Assay for the Inhibitors of Human Flap endonuclease 1 (FEN1) (AID 488816). The gist of the method:
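Enzyme reagent 10 nM; cpds pinned; 15 min RT preinc.; substrate 50 nM final; reads t=0 and 15 min; no-enzyme buffer wells as neg. control; normalized data, 4-parameter Hill fit.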

The target of experiment [14] is Chromobox protein homolog 1 (Homo sapiens) (UniProt P83916). Put plainly: qHTS Validation Assay for Inhibitors of HP1-beta Chromodomain Interactions with Methylated Histone Tails (AID 488953).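 Also: loss of AlphaScreen luminescence from HP1-beta binding biotinylated H3K9me3 peptide; series mostly up to about 110 µM; nearly all actives have a fitted effect of over 50% in size.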 The gist of the method: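 AlphaScreen proximity readout: streptavidin donor and Ni-chelate acceptor beads, 10 ug/mL final, 30 min dark, RT. Complex of 50 nM HP1-beta and 50 nM b-H3(1-18)K9me3 formed 30 min, then compound-treated 30 min; PBS pH 7.4/0.01% Tween-20.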
Chromobox protein homolog 1 (Homo sapiens), sequence (P83916 whole entry, looked up): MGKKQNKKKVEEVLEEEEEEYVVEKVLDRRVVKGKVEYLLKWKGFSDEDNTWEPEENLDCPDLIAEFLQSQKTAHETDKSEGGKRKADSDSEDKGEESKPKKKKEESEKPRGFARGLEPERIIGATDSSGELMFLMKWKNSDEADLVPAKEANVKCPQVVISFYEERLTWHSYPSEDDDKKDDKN

The nature of experiment [15]: Validation screen for small molecules that induce DNA re-replication in MCF 10A normal breast cells (AID 463097). Also: nearly all actives have a fitted effect of over 60% in size. An outline of the steps: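 Image-based qHTS: normal breast cells are incubated with compound for 48 hr, stained with Hoechst, and scanned for total nuclear fluorescence. Compounds raising the fraction of nuclei with elevated DNA content count as re-replication inducers.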

The nature of experiment [16]: Quantitative high throughput screen for delayed death inhibitors of the malarial parasite plastid, 96 hour incubation (AID 488745). Also: nearly all actives have a fitted effect of over 70% in size. Also: potency is read from the fitted curve at half-maximal effect. The gist of the method:
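Luciferase-expressing P. falciparum, infected RBCs 2% Hct/0.1% parasitemia (final); 96 h cpd exposure, 37 C, 5% CO2; RPMI 1640 + 0.5% Albumax, bicarbonate, gentamycin. Readout: luminescence loss = growth inhibition.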

Experiment [17] in a line: Quantitative high throughput screen for delayed death inhibitors of the malarial parasite plastid, 48 hour incubation (AID 488752). Also: nearly all actives have a fitted effect of over 65% in size. Also: potency is read from the fitted curve at half-maximal effect. An outline of the steps:
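Luciferase-expressing P. falciparum in RBCs, 2% Hct, 0.1% parasitemia final; RPMI 1640 + 0.5% Albumax; 48 h, 37 C, 5% CO2; luminescence readout, signal drop = growth inhibition.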

For experiment [18], the target named is M-phase phosphoprotein 8 (Homo sapiens) (UniProt Q99549). The experiment is described as follows: qHTS Validation Assay for Inhibitors for MPP8 Chromodomain Interactions with Methylated Histone Tails (AID 488949).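 Also: 50 nM MPP8 with 50 nM peptide preformed then compounds added for 30 min; AlphaScreen signal from MPP8 chromodomain bound to biotinylated H3K9me3 peptide; top concentration of the series differs between compounds; nearly all actives have a fitted effect of over 55% in size.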 An outline of the steps:
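50 nM MPP8 + 50 nM b-H3K9me3 peptide, PBS pH 7.4/0.01% Tween-20, 30 min RT; + cpd 30 min RT; + AlphaScreen donor/Ni-chelate acceptor beads 10 ug/mL final, 30 min dark; luminescence read.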

Inconclusive results are not listed. Calls of active or inactive are those of the source. Unless noted, calls follow the shape of the dose curve; as a rule, active = well fitted curve in the direction sought with a large enough effect; inconclusive = small, poorly fitted or top-dose-only effect, or another doubt; inactive = no such curve, though single readings can be large; an effect the other way counts as inactive or inconclusive.

Ubiquitin carboxyl-terminal hydrolase 2 (Homo sapiens), sequence (O75604 whole entry, looked up): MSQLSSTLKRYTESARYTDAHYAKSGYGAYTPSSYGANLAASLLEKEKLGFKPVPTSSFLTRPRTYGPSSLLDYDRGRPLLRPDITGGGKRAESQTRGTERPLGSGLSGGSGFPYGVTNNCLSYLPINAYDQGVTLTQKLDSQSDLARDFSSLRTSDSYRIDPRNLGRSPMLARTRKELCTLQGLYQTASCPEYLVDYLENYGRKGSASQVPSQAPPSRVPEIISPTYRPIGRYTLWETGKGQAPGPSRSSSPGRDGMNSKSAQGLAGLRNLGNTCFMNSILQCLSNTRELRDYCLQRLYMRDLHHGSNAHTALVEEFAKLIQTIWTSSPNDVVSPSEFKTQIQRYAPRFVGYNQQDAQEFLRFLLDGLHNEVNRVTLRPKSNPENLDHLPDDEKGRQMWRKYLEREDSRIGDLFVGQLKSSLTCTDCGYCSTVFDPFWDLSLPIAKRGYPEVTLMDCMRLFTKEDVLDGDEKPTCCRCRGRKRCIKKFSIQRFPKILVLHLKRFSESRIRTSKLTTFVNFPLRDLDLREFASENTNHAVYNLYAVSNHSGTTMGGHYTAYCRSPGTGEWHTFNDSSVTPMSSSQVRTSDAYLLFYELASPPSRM
ATP-dependent 6-phosphofructokinase (Trypanosoma brucei brucei), sequence (O15648 whole entry, looked up): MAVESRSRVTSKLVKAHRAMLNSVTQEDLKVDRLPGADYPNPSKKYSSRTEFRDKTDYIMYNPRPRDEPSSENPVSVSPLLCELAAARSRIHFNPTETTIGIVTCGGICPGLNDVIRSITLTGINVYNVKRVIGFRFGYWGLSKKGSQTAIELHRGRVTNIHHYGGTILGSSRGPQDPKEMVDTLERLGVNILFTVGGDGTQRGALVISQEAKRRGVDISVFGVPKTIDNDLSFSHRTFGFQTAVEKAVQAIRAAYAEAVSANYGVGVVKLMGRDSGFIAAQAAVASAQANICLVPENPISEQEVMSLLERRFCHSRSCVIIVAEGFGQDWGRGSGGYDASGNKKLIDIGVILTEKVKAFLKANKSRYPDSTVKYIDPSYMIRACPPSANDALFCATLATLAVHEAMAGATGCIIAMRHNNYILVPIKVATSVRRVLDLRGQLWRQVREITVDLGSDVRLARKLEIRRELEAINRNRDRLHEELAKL
Flap endonuclease 1 (Homo sapiens), sequence (P39748 whole entry, looked up): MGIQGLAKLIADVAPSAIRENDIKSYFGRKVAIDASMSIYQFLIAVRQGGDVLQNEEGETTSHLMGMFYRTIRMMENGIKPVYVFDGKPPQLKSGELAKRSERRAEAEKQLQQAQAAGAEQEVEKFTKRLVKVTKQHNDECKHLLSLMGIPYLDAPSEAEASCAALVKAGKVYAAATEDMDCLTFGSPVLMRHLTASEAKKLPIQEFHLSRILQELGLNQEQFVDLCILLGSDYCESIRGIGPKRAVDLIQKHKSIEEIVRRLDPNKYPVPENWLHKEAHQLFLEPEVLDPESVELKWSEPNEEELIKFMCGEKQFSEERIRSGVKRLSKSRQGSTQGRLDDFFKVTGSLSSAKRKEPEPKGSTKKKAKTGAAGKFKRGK
DNA polymerase III PolC-type (Bacillus subtilis (strain 168)), sequence (P13267 whole entry, looked up): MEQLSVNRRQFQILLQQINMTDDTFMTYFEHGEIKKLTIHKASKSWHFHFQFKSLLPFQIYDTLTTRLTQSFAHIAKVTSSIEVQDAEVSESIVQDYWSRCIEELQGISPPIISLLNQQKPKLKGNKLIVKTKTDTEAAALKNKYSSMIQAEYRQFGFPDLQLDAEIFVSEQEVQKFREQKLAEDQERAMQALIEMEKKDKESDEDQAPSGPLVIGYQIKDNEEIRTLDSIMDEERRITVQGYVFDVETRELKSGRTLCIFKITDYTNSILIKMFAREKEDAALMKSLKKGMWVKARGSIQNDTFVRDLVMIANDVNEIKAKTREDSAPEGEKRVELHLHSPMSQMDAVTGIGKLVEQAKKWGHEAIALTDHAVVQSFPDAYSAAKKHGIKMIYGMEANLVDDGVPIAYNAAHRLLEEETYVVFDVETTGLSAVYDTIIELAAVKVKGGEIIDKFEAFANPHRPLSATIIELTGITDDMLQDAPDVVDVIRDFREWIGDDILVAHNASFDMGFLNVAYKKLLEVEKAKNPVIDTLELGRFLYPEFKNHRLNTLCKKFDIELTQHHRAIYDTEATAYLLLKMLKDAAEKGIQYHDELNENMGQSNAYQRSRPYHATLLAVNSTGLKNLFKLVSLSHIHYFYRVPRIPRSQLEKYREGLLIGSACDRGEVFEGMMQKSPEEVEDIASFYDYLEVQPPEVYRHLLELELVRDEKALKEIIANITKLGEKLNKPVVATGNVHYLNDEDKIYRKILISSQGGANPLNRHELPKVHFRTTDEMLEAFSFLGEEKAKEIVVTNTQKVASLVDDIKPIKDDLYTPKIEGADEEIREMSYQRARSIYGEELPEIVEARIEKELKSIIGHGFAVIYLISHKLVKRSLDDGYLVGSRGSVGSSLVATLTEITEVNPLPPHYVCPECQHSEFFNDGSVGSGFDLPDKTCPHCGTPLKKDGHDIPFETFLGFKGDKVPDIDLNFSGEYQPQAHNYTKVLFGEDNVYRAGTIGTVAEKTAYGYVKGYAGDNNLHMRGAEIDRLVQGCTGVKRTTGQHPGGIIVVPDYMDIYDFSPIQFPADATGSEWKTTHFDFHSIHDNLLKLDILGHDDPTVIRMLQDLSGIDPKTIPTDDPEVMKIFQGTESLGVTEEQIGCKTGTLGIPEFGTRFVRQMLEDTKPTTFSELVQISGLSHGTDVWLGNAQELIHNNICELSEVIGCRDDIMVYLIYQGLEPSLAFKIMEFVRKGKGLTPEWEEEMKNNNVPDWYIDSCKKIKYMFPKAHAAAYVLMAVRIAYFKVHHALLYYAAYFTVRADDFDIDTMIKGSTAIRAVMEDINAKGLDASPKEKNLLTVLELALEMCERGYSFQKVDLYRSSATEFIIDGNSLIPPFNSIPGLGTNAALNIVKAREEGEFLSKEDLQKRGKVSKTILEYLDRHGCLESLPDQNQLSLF
Thioredoxin reductase 1, cytoplasmic (Rattus norvegicus), sequence (O89049 whole entry, looked up): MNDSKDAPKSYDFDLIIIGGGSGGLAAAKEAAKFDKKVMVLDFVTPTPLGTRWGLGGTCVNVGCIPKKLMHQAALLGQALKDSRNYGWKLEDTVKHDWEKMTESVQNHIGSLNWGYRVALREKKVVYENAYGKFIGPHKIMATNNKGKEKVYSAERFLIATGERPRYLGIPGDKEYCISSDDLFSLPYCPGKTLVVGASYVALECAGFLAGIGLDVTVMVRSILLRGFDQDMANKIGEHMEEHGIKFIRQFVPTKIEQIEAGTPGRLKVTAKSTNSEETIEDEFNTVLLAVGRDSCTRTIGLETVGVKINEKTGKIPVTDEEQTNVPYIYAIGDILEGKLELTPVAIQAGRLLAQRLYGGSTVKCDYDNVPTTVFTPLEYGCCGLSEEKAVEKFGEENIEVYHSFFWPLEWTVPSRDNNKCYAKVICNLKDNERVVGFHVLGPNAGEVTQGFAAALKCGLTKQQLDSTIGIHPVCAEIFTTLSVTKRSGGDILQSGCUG
Beta-2 adrenergic receptor (Homo sapiens), sequence (P07550 whole entry, looked up): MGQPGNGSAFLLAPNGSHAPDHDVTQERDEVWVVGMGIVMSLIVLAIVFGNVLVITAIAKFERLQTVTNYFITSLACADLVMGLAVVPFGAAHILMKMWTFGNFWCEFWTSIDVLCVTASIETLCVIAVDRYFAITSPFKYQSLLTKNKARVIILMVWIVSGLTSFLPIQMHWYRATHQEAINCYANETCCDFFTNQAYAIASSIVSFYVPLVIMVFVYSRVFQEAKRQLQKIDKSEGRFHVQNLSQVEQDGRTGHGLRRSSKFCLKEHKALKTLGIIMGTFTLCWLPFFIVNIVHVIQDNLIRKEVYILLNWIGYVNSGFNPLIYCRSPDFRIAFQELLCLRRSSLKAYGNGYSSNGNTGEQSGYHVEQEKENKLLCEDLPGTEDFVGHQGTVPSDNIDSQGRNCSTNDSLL

`CCN(CC)c1ncnc2c1ncn2[C@@H]1O[C@H](COP(=O)(O)OP(=O)(O)C(Br)(Br)P(=O)(O)O)[C@@H](O)[C@H]1O`: the outcome in experiment [1], in [7], in experiment [8] and in experiment [9] was inactive. Moreover, the Potency result in experiment [2], in experiment [3], in experiment [4], in experiment [5], in experiment [6] and in experiment [10] was “inactive” each time. For the same compound, the Potency result in [11], in experiment [12], in experiment [13] and in experiment [14] was “inactive” throughout.
On to `CCC1C(=O)OCC1Cc1cncn1C` (centres undefined), for which the compound was called inactive in experiment [1], in [7], in [8] and in [9]. For the same compound, the Potency entry in experiment [2], in experiment [3], in experiment [4], in experiment [5], in experiment [6] and in experiment [10] was “inactive” in each case. Further, the Potency result in [11] and in experiment [14] was “inactive” each time.
With `O=C(O)CC[C@@H](C(=O)O)N1C(=O)c2ccccc2C1=O`, the compound was called inactive in experiment [1], in experiment [8] and in experiment [9]. The Potency result in experiment [2], in experiment [3], in experiment [4], in [15], in [5] and in [6] was “inactive” in each case. In addition, the Potency result in experiment [16], in experiment [17], in experiment [11], in experiment [12], in [13] and in [18] was “inactive” in each case.
As to `C=C[C@@H]1CN2CC[C@@H]1C[C@H]2[C@H](O)c1ccnc2ccc(OC)cc12`, the call in experiment [1], in [7], in experiment [8] and in experiment [9] was inactive. Besides, the Potency result in [2], in [3], in experiment [4], in [15], in experiment [6] and in [11] was “inactive” throughout. For the same compound, the Potency entry in [14] was “inactive”. For the same compound, the Potency in experiment [16] was 32.9 nM (active); in experiment [17], 92.8 nM (active).
On to `COc1cc(C(O)CO)ccc1OS(=O)(=O)O` (centres undefined), for which the compound was called inactive in experiment [1], in experiment [8] and in [9]. Also, the Potency result in experiment [2], in experiment [3], in [4], in experiment [15], in [5] and in experiment [6] was “inactive” each time. Further, the Potency entry in [16], in [17], in [11], in [12], in experiment [13] and in experiment [18] was “inactive” in each case. Besides, the Potency entry in experiment [14] was “inactive”.
As to `CN1C2CC(OC(=O)[C@H](CO)c3ccccc3)CC1C1OC12` (some centres undefined), the compound was classed as inactive in experiment [1], in experiment [7], in experiment [8] and in [9]. The Potency entry in experiment [2], in [3], in experiment [4], in experiment [5], in experiment [6] and in [10] was “inactive” each time. The Potency result in experiment [12] and in experiment [14] was “inactive” each time.
For the compound `CN1CCc2cc(NC(=O)Nc3cccnc3)ccc21`, the compound was classed as inactive in experiment [1], in experiment [7] and in experiment [9]. In addition, the Potency entry in experiment [2], in experiment [3], in [4], in [15], in experiment [5] and in experiment [6] was “inactive” throughout. Moreover, the Potency result in experiment [11], in [12], in experiment [13] and in [18] was “inactive” each time.
Regarding `Fc1cccc(/C=N/N=C/c2cccc(F)c2)c1`, the outcome in [1], in experiment [7] and in [9] was inactive. For the same compound, the Potency result in experiment [2], in experiment [3], in [4], in experiment [15], in experiment [5] and in experiment [6] was “inactive” in each case. For the same compound, the Potency result in [10], in [11], in experiment [13], in [18] and in experiment [14] was “inactive” in each case.

(Values after PubChem BioAssay (NCATS).)
